Read-out in experiment [1]: Vascular cell adhesion molecule 1 (VCAM1), VCAM1 (gene 7412)
Put plainly: BSK_4H_VCAM1: BioMAP Diversity Plus: 4H Assay for Vascular cell adhesion molecule 1 (VCAM1) Biomarker Activity (AID 2283033).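 As to outcome: cell-surface VCAM-1 protein measured by ELISA.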 The settings on record: primary human endothelial cells (HUVEC); actives raise or lower the signal. Summed up: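 In this human endothelial (HUVEC) system, biomarker ELISA was run 24 h after compound addition, and total protein in parallel wells was assessed by SRB at 560 nm; DMSO served as negative control.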

Read-out in experiment [2]: Interferon-gamma inducible Protein 10 (IP10), CXCL10 (gene 3627)
Put plainly: BSK_BE3C_IP10: BioMAP Diversity Plus: BE3C Assay for Interferon-gamma inducible Protein 10 (IP10) Biomarker Activity (AID 2283034). The settings on record: primary human bronchial epithelial cells; actives raise or lower the signal. Summed up:
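BE3C cells (human bronchial epithelial, primary); 24 h exposure; ELISA for IP-10; DMSO-referenced bidirectional fit.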

Read-out in experiment [3]: Monokine induced gamma interferon (MIG), CXCL9 (gene 4283)
The experiment can be described thus: BSK_BE3C_MIG: BioMAP Diversity Plus: BE3C Assay for Monokine induced gamma interferon (MIG) Biomarker Activity (AID 2283035).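 As to outcome: MIG protein measured by ELISA in BE3C cultures after 24 h of dosing.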 The settings on record: primary human bronchial epithelial cells; actives raise or lower the signal. Summed up:
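hu bronchial epithelial 1° cells, 24 h cpd; MIG by ELISA; bidirectional fit, DMSO = baseline.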

Read-out in experiment [4]: Plasminogen activator inhibitor-1 (PAI1), SERPINE1 (gene 5054)
The experiment can be described thus: BSK_BE3C_PAI1: BioMAP Diversity Plus: BE3C Assay for Plasminogen activator inhibitor-1 (PAI1) Biomarker Activity (AID 2283037). The settings on record: primary human bronchial epithelial cells; actives raise or lower the signal. Summed up: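 In this multiplexed primary-cell system, bronchial epithelial cells receive test chemical and are sampled at 24 h. PAI-1 is read by ELISA, with DMSO serving as negative control for bidirectional fitting.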

Read-out in experiment [5]: urokinase plasminogen activator (uPA), PLAU (gene 5328)
Put plainly: BSK_BE3C_uPA: BioMAP Diversity Plus: BE3C Assay for urokinase plasminogen activator (uPA) Biomarker Activity (AID 2283038).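 Also: uPA protein level quantified by ELISA in cell cultures; uPA read one day after compound addition.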 The settings on record: primary human bronchial epithelial cells; actives raise or lower the signal. Summed up: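 Human primary bronchial epithelial cells were exposed to chemical for 24 h, then uPA levels were measured by ELISA. Responses were fitted bidirectionally against DMSO as negative control and baseline. Parallel SRB staining of total protein gauged overt cytotoxicity.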

Read-out in experiment [6]: Urokinase-type plasminogen activator receptor (uPAR), PLAUR (gene 5329)
The experiment can be described thus: BSK_BE3C_uPAR: BioMAP Diversity Plus: BE3C Assay for Urokinase-type plasminogen activator receptor (uPAR) Biomarker Activity (AID 2283039).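 As to outcome: cells exposed to compound for one day before measurement.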 The settings on record: primary human bronchial epithelial cells; actives raise or lower the signal. Summed up: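 Chemically treated human bronchial epithelial cells (lung primary) are assayed for uPAR by ELISA after 24 h, with data fitted in both directions using DMSO as negative control.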

Read-out in experiment [7]: Interleukin-6 (IL6), IL6 (gene 3569)
The experiment can be described thus: BSK_CASM3C_IL6: BioMAP Diversity Plus: CASM3C Assay for Interleukin-6 (IL6) Biomarker Activity for (AID 2283040). The settings on record: primary human coronary artery smooth muscle cells; actives raise or lower the signal.

Read-out in experiment [8]: Tissue plasminogen activator (tPA), PLAT (gene 5327)
Put plainly: BSK_BE3C_tPA: BioMAP Diversity Plus: BE3C Assay for Tissue plasminogen activator (tPA) Biomarker Activity (AID 2283041).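 Also: tPA level quantified by ELISA one day after compound addition.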 The settings on record: primary human bronchial epithelial cells; actives raise or lower the signal. Summed up: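 Using human lung primary bronchial epithelial cells, tPA was measured by ELISA 24 h after dosing; data fitted relative to DMSO.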

Read-out in experiment [9]: Interleukin-8 (IL8), CXCL8 (gene 3576)
The experiment can be described thus: BSK_CASM3C_IL8: BioMAP Diversity Plus: CASM3C Assay for Interleukin-8 (IL8) Biomarker Activity (AID 2283042).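 Also: IL-8 protein level quantified by ELISA.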 The settings on record: primary human coronary artery smooth muscle cells; actives raise or lower the signal.

Read-out in experiment [10]: Human Leukocyte Antigen - DR isotype (HLADR), HLA-DRA (gene 3122)
Put plainly: BSK_CASM3C_HLADR: BioMAP Diversity Plus: CASM3C Assay for Human Leukocyte Antigen - DR isotype (HLADR) Biomarker Activity (AID 2283043).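 Also: cell-surface HLA-DR protein level quantified by ELISA.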 The settings on record: primary human coronary artery smooth muscle cells; actives raise or lower the signal.

Read-out in experiment [11]: Macrophage colony-stimulating factor (MCSF), CSF1 (gene 1435)
The experiment can be described thus: BSK_CASM3C_MCSF: BioMAP Diversity Plus: CASM3C Assay for Macrophage colony-stimulating factor (MCSF) Biomarker Activity (AID 2283044).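 Also: M-CSF protein amount quantified by ELISA after 24 h exposure.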 The settings on record: primary human coronary artery smooth muscle cells; actives raise or lower the signal.

Read-out in experiment [12]: Low-density lipoprotein receptor (LDLR), LDLR (gene 3949)
Put plainly: BSK_CASM3C_LDLR: BioMAP Diversity Plus: CASM3C Assay for Low-density lipoprotein receptor (LDLR) Biomarker Activity (AID 2283045).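 Also: LDLR protein level on the cell surface quantified by ELISA.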 The settings on record: primary human coronary artery smooth muscle cells; actives raise or lower the signal.

Read-out in experiment [13]: Monocyte Chemoattractant Protein-1 (MCP1), CCL2 (gene 6347)
The experiment can be described thus: BSK_CASM3C_MCP1: BioMAP Diversity Plus: CASM3C Assay for Monocyte Chemoattractant Protein-1 (MCP1) Biomarker Activity (AID 2283046).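 Also: MCP-1 level quantified by ELISA 24 h after dosing.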 The settings on record: primary human coronary artery smooth muscle cells; actives raise or lower the signal.

The nature of experiment [14]: BSK_CASM3C_Proliferation: Cell Proliferation Assessment in the BioMAP Diversity Plus: CASM3C Assay (AID 2283047).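 Also: sulforhodamine B total protein stain as relative cell number at 560 nm; sub-confluent cells exposed 48 h before staining; fitted both ways against DMSO so gain or loss of cell number.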 The settings on record: primary human coronary artery smooth muscle cells.
Read-out in experiment [15]: Monokine induced gamma interferon (MIG), CXCL9 (gene 4283)
Put plainly: BSK_CASM3C_MIG: BioMAP Diversity Plus: CASM3C Assay for Monokine induced gamma interferon (MIG) Biomarker Activity (AID 2283048). The settings on record: primary human coronary artery smooth muscle cells; actives raise or lower the signal.

Read-out in experiment [16]: serum amyloid A (SAA), SAA1 (gene 6288)
The experiment can be described thus: BSK_CASM3C_SAA: BioMAP Diversity Plus: CASM3C Assay for serum amyloid A (SAA) Biomarker Activity (AID 2283049).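 Also: SAA protein level quantified by ELISA.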 The settings on record: primary human coronary artery smooth muscle cells; actives raise or lower the signal.

Experiment [17] is described as follows: BSK_CASM3C_SRB: Viability Assessment in the BioMAP Diversity Plus: CASM3C Assay (AID 2283050).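 Also: total protein by SRB staining as cytotoxicity measure in parallel cultures.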 The settings on record: primary human coronary artery smooth muscle cells.
Read-out in experiment [18]: Thrombomodulin, THBD (gene 7056)
Put plainly: BSK_CASM3C_Thrombomodulin: BioMAP Diversity Plus: CASM3C Assay for Thrombomodulin Biomarker Activity (AID 2283051).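 Also: thrombomodulin protein level measured by ELISA 24 h after dosing.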 The settings on record: primary human coronary artery smooth muscle cells; actives raise or lower the signal.

Read-out in experiment [19]: Tissue Factor, F3 (gene 2152)
Put plainly: BSK_CASM3C_TissueFactor: BioMAP Diversity Plus: CASM3C Assay for Tissue Factor Biomarker Activity (AID 2283052).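 Also: cell surface tissue factor protein level read by ELISA.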 The settings on record: primary human coronary artery smooth muscle cells; actives raise or lower the signal.

Read-out in experiment [20]: Transforming growth factor beta 1 (TGFb1), TGFB1 (gene 7040)
Put plainly: BSK_BE3C_TGFb1: BioMAP Diversity Plus: BE3C Assay for Transforming growth factor beta 1 (TGFb1) Biomarker Activity (AID 2283036;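 also: TGF-b1 protein level measured by ELISA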). The settings on record: primary human bronchial epithelial cells; actives raise or lower the signal. Summed up:
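TGF-b1 measured via ELISA, 24 h after chemical dosing of human bronchial epithelial cells (BE3C). Overt cytotoxicity assessed in parallel by SRB (0.1%, TCA-fixed, 560 nm); analysis bidirectional relative to DMSO.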

Activity calls are given as the source filed them. The calls were made as follows: active = hit-call score of the fitted dose curve at least 0.9, where 1 is the maximum; inactive = score below 0.9.

`NCCNCCN`: the outcome in experiment [1], in experiment [2], in experiment [3], in [4], in experiment [5] and in experiment [6] was inactive. The outcome in [7], in experiment [8], in [9], in [10], in experiment [11] and in [12] was inactive. In addition, the outcome in experiment [13], in experiment [14], in [15], in [16], in experiment [17] and in [18] was inactive. Moreover, in experiment [19], the outcome was inactive.
On to `O=P(c1ccccc1)(c1ccccc1)c1ccccc1`, for which the result in experiment [1], in [2], in experiment [3], in experiment [20], in experiment [4] and in experiment [5] was inactive. The outcome in experiment [6], in experiment [7], in experiment [8], in experiment [9], in [10] and in [11] was inactive. The result in [12], in experiment [13], in experiment [14], in experiment [15], in experiment [16] and in experiment [17] was inactive. In addition, the outcome in experiment [18] and in experiment [19] was inactive.
`O=C(O)c1cn(C2CC2)c2cc(N3CCNCC3)c(F)cc2c1=O`: the outcome in experiment [1], in experiment [2], in [3], in [20], in experiment [4] and in experiment [5] was inactive. For the same compound, the result in experiment [6], in [7], in experiment [8], in experiment [9], in experiment [10] and in experiment [12] was inactive. Also, the result in experiment [13], in experiment [14], in [15], in [16], in [17] and in experiment [18] was inactive. Moreover, in experiment [19], the result was inactive.
For `C=CCOC(=O)CCC1CCCCC1`, the result in [1], in [2], in [3], in [4], in experiment [5] and in experiment [6] was inactive. Also, the outcome in experiment [7], in experiment [8], in experiment [9], in experiment [10], in [11] and in experiment [12] was inactive. The result in experiment [13], in [14], in experiment [15], in [16], in [17] and in experiment [18] was inactive. For the same compound, the outcome in [19] was inactive.
Broadly, the AC50 is the midpoint of the concentration-response curve, whichever way the signal moves. Consider `CC1CCC(C(C)CS)CC1S` (configuration not stated), for which the AC50 is 29.1 µM (active) in experiment [1]; 30.7 µM (active) in experiment [2]; 35.4 µM (active) in experiment [3]; 20 µM (active) in experiment [6]; 33.5 µM (active) in [7]; 20 µM (active) in experiment [9]. Moreover, the concentration at half-maximal activity (AC50) in experiment [10] was 35.8 µM (active); in experiment [11] it was 22.3 µM (active); in experiment [12], 20 µM (active); in [13], 30.9 µM (active); in experiment [14], 29.6 µM (active); in experiment [15], 36.5 µM (active). In addition, the AC50 was 20 µM (active) in experiment [16], 29.7 µM (active) in experiment [17] and 29.1 µM (active) in experiment [18]. Also, the result in experiment [20], in experiment [4], in experiment [5], in experiment [8] and in experiment [19] was inactive.
For the compound `Nc1cc([N+](=O)[O-])ccc1Cl`, the result in experiment [1], in [2], in [3], in [20], in experiment [4] and in experiment [5] was inactive. Also, the outcome in [6], in experiment [7], in experiment [8], in experiment [9], in experiment [10] and in experiment [11] was inactive. Also, the outcome in experiment [12], in experiment [13], in experiment [14], in [15], in [16] and in experiment [17] was inactive. Further, the result in experiment [18] and in [19] was inactive.
On to `CCCCCCCCCC=O`, for which the outcome in [1], in experiment [3], in experiment [20], in [4], in [5] and in [6] was inactive. The outcome in experiment [7], in experiment [8], in [9], in experiment [10], in experiment [11] and in [12] was inactive. Further, the result in experiment [13], in experiment [14], in [15], in [16], in experiment [17] and in experiment [18] was inactive. Moreover, the outcome in experiment [19] was inactive. Moreover, the AC50 in experiment [2] was 20 µM (active).

For the origin of these results see PubChem BioAssay (EPA / NIEHS).
